Assay [1] is described as follows: qHTS assay to identify small molecule antagonists of the estrogen related receptor (ERR) signaling pathway from Tox21 library (AID 1224848). Further: nearly all actives have a fitted effect of over 50% in size. Further: potency means the concentration at half of the fitted maximal effect. In outline:
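First, 2,000 ERR cells per well were plated and held 6 h at 37 C/5% CO2. Next, compounds in DMSO were pinned in and left 18 h at 37 C. Finally, ONE-Glo was added and luminescence read after 30 min at room temperature.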
A general note: Quantitative high-throughput screening tests each substance at several concentrations.

Assay [2] in a line: qHTS assay to identify small molecule agonists of the estrogen related receptor (ERR) signaling pathway from Tox21 library (AID 1224849; calls by dose curve; further: nearly all actives have a fitted effect of over 15% in size). The note with it: ERR reporter cell line, ONE-Glo luciferase, 18 h. In outline: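 Luciferase activity in ERR pathway reporter cells served as the agonist readout; exposure lasted 18 h at 37 C, with ONE-Glo detection after 30 min at room temperature.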

A short description of assay [3]: qHTS RealTime-Glo MT Cell Viability Assay in HepG2 cells - 24 hour (AID 1224867). Further: nearly all actives have a fitted effect of over 50% in size. In outline: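 HepG2 cells were seeded at 600 cells/well together with NanoLuc luciferase and a cell-permeant prosubstrate, preincubated 5 h at 37 C/5% CO2, then pin-dosed with compounds in DMSO. Nonlytic luminescence from viable cells was read at each time point.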
The nature of assay [4]: qHTS RealTime-Glo MT Cell Viability Assay in HEK293 cells - 32 hour (AID 1224868). Further: nearly all actives have a fitted effect of over 50% in size. Further: potency means the concentration at half of the fitted maximal effect. Put shortly: (§1)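 HEK293 cells were seeded at 600 cells/well together with NanoLuc luciferase and cell-permeant prosubstrate, preincubated 5 h at 37 C/5% CO2, then given compound in DMSO by pintool. Luminescence from viable-cell prosubstrate reduction was read repeatedly over 40 h.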
Assay [5] can be described thus: A CellTox Green Cytotoxicity Assay to monitor cytotoxicity in HEK293 cells - 0 hour (AID 1224869). Further: nearly all actives have a fitted effect of over 50% in size. In outline:
(§2)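 Real-time, in one plate: 600 HEK293 cells/well with dead-cell DNA dye, pinned compound after 5 h, 37 C incubation over 40 h; viable cells give no appreciable fluorescence.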

Assay [6] is described as follows: qHTS RealTime-Glo MT Cell Viability Assay in HEK293 cells - 16 hour (AID 1224872). Further: nearly all actives have a fitted effect of over 50% in size. Further: potency means the concentration at half of the fitted maximal effect. Put shortly:
as §1

The nature of assay [7]: qHTS RealTime-Glo MT Cell Viability Assay in HepG2 cells - 8 hour (AID 1224873). Further: nearly all actives have a fitted effect of over 55% in size. Put shortly: (§3)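 HepG2 cells mixed with RealTime-Glo MT reagents (NanoLuc plus cell-permeant prosubstrate) were seeded at 600 cells/well, incubated 5 h at 37 C/5% CO2, then pinned with compounds in DMSO; nonlytic luminescence tracked viability during 40 h treatment.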
A short description of assay [8]: qHTS RealTime-Glo MT Cell Viability Assay in HEK293 cells - 40 hour (AID 1224874). Further: nearly all actives have a fitted effect of over 50% in size. Further: potency means the concentration at half of the fitted maximal effect. The note with it: RealTime-Glo luminescence; max response: stronger effect = lower value. Put shortly:
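Kinetic, non-lysing viability readout. Seed HEK293 (600/well) with reagent, incubate 5 h at 37 C/5% CO2, pin 23 nL compound in DMSO, incubate at 37 C, read luminescence at 0, 8, 16, 24, 32, 40 h.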

Assay [9] in a line: A CellTox Green Cytotoxicity Assay to monitor cytotoxicity in HEK293 cells - 40 hour (AID 1224871). Further: nearly all actives have a fitted effect of over 45% in size. Further: potency means the concentration at half of the fitted maximal effect. In outline: as §2
Assay [10] can be described thus: qHTS RealTime-Glo MT Cell Viability Assay in HepG2 cells - 40 hour (AID 1224870). Further: nearly all actives have a fitted effect of over 50% in size. In outline: as §3

Molecules are shown by their SMILES. “And” between values parts separate entries of the source, which are not always exact repeats. Equal values may be shown once. Records with an inconclusive call do not appear. Some structures have more than one record in an assay (separate samples or runs), and their calls can disagree. The source made the active and inactive calls. Unless noted, the call rests on the fitted dose curve; in most records, active means well fitted curve in the direction sought with a large enough effect in the repeat runs; inconclusive means weak or mixed curves; inactive means no such curve, though single readings can be large; an effect the other way counts as inactive or inconclusive.
On the % scale 0 is the no-effect control and ±100 the full control effect.

On to `CCc1cccc(C)c1N`, for which the Potency result in assay [1], in assay [4] and in [6] was “inactive” throughout. Moreover, the activity change, positive = activation in assay [2] (at 92.4 µM (top of the series)) was -1.49% (inactive). Also, the call in [3], in [5] and in assay [7] was inactive. Also, the max response in assay [8] was 1.23% (inactive) and 1.97% (inactive).

For the compound `ON=C1CCCCC1`, the Potency entry in [1], in assay [4] and in assay [6] was “inactive” each time. In addition, the activity change, positive = activation in assay [2] (at 92.4 µM (top of the series)) was -1.41% (inactive) and -1.15% (inactive). The call in assay [3], in [5] and in assay [7] was inactive. The max response in [8] is -0.0267% (inactive) and 0.158% (inactive).

Regarding `CC(C)(N)CO`, the Potency entry in assay [1], in assay [4], in assay [9] and in assay [6] was “inactive” throughout. In addition, the activity change, positive = activation in assay [2] (at 92.4 µM (top of the series)) is 3.88% (inactive) and 1.99% (inactive). The outcome in [3], in [5] and in [7] was inactive. Also, the max response in assay [8] was 5.94% (inactive) and 1.04% (inactive).

On to `Fc1ccc(Br)cc1`, for which the Potency result in assay [1], in [4], in assay [9] and in [6] was “inactive” throughout. In addition, in assay [2] (at 92.4 µM (top of the series)), the activity change, positive = activation was -0.613% (inactive) and 3.34% (inactive). Also, the compound was classed as inactive in assay [3], in assay [5] and in assay [10].

Turning to `COS(C)(=O)=O`, the Potency result in [1], in assay [4], in [9] and in [6] was “inactive” throughout. Further, in assay [2] (at 92.4 µM (top of the series)), the activity change, positive = activation was 1.76% (inactive) and -2.76% (inactive). The result in [3], in [5] and in [10] was inactive.

Turning to `OCCOCCOCCO`, the Potency entry in assay [1], in [4], in assay [9] and in assay [6] was “inactive” each time. Moreover, in assay [2] (at 92.4 µM (top of the series)), the activity change, positive = activation is -2.92% (inactive) and 6.58% (inactive). The compound was classed as inactive in assay [3], in assay [5] and in assay [7].

`Nc1ccccc1[N+](=O)[O-]`: the Potency entry in assay [1], in assay [4] and in [6] was “inactive” each time. The activity change, positive = activation in [2] (at 92.4 µM (top of the series)) is 9.45% (inactive) and 1.58% (inactive). Further, the compound was called inactive in assay [3], in assay [5] and in assay [7]. Besides, in [8], the max response is 3.94% (inactive) and 2.64% (inactive).

On to `CN(C)CCCN`, for which the Potency entry in assay [1], in assay [4] and in assay [6] was “inactive” throughout. In addition, the activity change, positive = activation in assay [2] (at 92.4 µM (top of the series)) is 5.71% (inactive) and 0.874% (inactive). For the same compound, the compound was classed as inactive in assay [3], in assay [5], in assay [10] and in [7].

Consider `CCC(O)OC(O)CC` (centres undefined), for which the Potency result in [1], in assay [4], in assay [9] and in [6] was “inactive” in each case. Also, in [2] (at 92.4 µM (top of the series)), the activity change, positive = activation was 4% (inactive) and 3.85% (inactive). The result in [3], in assay [5], in assay [10] and in assay [7] was inactive.

On to `C=C(C)C(=O)O[C@H]1C[C@@H]2CC[C@@]1(C)C2(C)C`, for which the Potency in assay [1] was 4.83 µM (active) and inactive; in assay [4], 15.4 µM (active) and inactive; in [9], 12.2 µM (active) and inactive; in assay [6] it was 15.4 µM (active) and inactive; in assay [8] it was 15.4 µM (active). In addition, the activity change, positive = activation in assay [2] (at 92.4 µM (top of the series)) is -82.3% (inactive) and 8.09% (inactive). Also, the compound was called inactive in assay [3] and in assay [5]. In assay [8], the max response is 2.39% (inactive).

For `OC[C@H]1O[C@@](CO)(O[C@H]2O[C@H](CO)[C@@H](O)[C@H](O)[C@H]2O)[C@@H](O)[C@@H]1O`, the Potency result in assay [1] and in [9] was “inactive” each time. In addition, the activity change, positive = activation in [2] (at 92.4 µM (top of the series)) is 6.61% (inactive) and 1.2% (inactive). For the same compound, the result in assay [5] was inactive.

Turning to `COc1ccc(Nc2ccccc2)c(C)c1`, the Potency entry in assay [1], in [4] and in assay [6] was “inactive” in each case. The activity change, positive = activation in [2] (at 92.4 µM (top of the series)) was -0.657% (inactive). Besides, the outcome in assay [3], in assay [5], in assay [10] and in [7] was inactive. Moreover, the Potency entry in [9] is “inactive and 43.6 µM (active)”. Also, in assay [8], the max response is 2.22% (inactive) and -26.6% (inactive).

Take `CC1=C(C)S(=O)(=O)CCS1(=O)=O`: the Potency entry in assay [1] and in assay [6] was “inactive” throughout. Besides, the activity change, positive = activation in assay [2] (at 92.4 µM (top of the series)) is 10.9% (inactive). Also, the outcome in assay [3], in assay [5], in assay [10] and in assay [7] was inactive.

Take `C[C@H]1C[C@@H]2[C@H]([C@@H](O)C[C@@]3(C)[C@H]2CC[C@]3(O)C(=O)CO)[C@@]2(C)C=CC(=O)C=C12`: the Potency result in [1], in assay [4] and in assay [6] was “inactive” throughout. The activity change, positive = activation in [2] (at 42.5 µM (top of the series)) is -3.14% (inactive); in [2] (at 92.4 µM (top of the series)), -13.3% (inactive). Further, the compound was called inactive in assay [3], in [5] and in assay [10].

Turning to `O=C(O)c1ccc(C(=O)O)cc1`, the compound was called inactive in [3], in assay [5] and in assay [10]. In addition, the Potency result in assay [4], in assay [9] and in assay [6] was “inactive” throughout.

Take `O=C(O)c1ccccc1C(c1ccc(O)cc1)c1ccc(O)cc1`: the Potency result in assay [1], in assay [4] and in [6] was “inactive” throughout. Moreover, the activity change, positive = activation in assay [2] (at 92.4 µM (top of the series)) is 4.92% (inactive) and 4.34% (inactive). Besides, the compound was called inactive in assay [3], in [5], in [10] and in [7]. The max response in assay [8] was 2.57% (inactive) and 12.8% (inactive).

As for `O=C(CC(C(=O)OC1CCCCC1)S(=O)(=O)O)OC1CCCCC1` (centres undefined), the Potency result in assay [1], in assay [4], in [9] and in assay [6] was “inactive” each time. Moreover, in [2] (at 92.4 µM (top of the series)), the activity change, positive = activation is 3.03% (inactive) and -2.61% (inactive). The call in assay [3], in assay [5] and in assay [7] was inactive. Besides, the max response in assay [8] is 7.94% (inactive) and 16.6% (inactive).

Turning to `CC(=O)CC(=O)Nc1ccccc1C`, the Potency result in assay [1], in assay [4] and in assay [6] was “inactive” each time. Also, in assay [2] (at 92.4 µM (top of the series)), the activity change, positive = activation is 1.06% (inactive) and 1.9% (inactive). The result in assay [3] and in [5] was inactive. The max response in assay [8] was -0.0445% (inactive) and -13.2% (inactive).

For the compound `O=C(Oc1ccccc1)c1ccccc1`, the Potency entry in assay [1], in [4], in assay [9] and in [6] was “inactive” each time. For the same compound, the activity change, positive = activation in assay [2] (at 92.4 µM (top of the series)) was 4.89% (inactive) and 5.21% (inactive). In addition, the outcome in [3] and in assay [5] was inactive. Moreover, in assay [8], the max response is -9.85% (inactive) and 1.19% (inactive).

`Cc1cccnc1`: the Potency result in [1], in assay [4] and in assay [6] was “inactive” throughout. Further, in assay [2] (at 92.4 µM (top of the series)), the activity change, positive = activation was 2.78% (inactive) and 3.63% (inactive). Moreover, the result in assay [3], in [5], in assay [10] and in [7] was inactive. Moreover, the max response in assay [8] is -5.56% (inactive) and 0.742% (inactive).

With `CN(C)CCOCCN(C)C`, the Potency entry in assay [1], in assay [4] and in [6] was “inactive” throughout. Also, the activity change, positive = activation in assay [2] (at 92.4 µM (top of the series)) was -5.24% (inactive) and -0.172% (inactive). The result in assay [3], in [5] and in assay [10] was inactive. Further, in assay [9], the Potency result was “inactive and 43.6 µM (active)”. Moreover, in assay [8], the max response is 0.168% (inactive) and 5.1% (inactive).

(Values after PubChem BioAssay (Tox21).)
